# In the library only some 2% were active in any assay of this set; here they are far more common.
# M4 ag = human M4 muscarinic receptor agonists, primary screen, CHO-K1 cells, Fluo-8 calcium fluorescence; CHO-K1 hM4/Gqi5; vehicle 0%, full acetylcholine response 100%; activation, % at 3 µM; hit rate 0.14% among 360,000; AID 624127, 2012;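 active = activation above the run mean over all test wells plus 3 SD, cut at about 32% in these data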;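 note: peak over basal fluorescence ratio per well then scaled between controls; 0% = DMSO wells and 100% = acetylcholine at EC100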
# Target sequence (P08173 whole entry, looked up): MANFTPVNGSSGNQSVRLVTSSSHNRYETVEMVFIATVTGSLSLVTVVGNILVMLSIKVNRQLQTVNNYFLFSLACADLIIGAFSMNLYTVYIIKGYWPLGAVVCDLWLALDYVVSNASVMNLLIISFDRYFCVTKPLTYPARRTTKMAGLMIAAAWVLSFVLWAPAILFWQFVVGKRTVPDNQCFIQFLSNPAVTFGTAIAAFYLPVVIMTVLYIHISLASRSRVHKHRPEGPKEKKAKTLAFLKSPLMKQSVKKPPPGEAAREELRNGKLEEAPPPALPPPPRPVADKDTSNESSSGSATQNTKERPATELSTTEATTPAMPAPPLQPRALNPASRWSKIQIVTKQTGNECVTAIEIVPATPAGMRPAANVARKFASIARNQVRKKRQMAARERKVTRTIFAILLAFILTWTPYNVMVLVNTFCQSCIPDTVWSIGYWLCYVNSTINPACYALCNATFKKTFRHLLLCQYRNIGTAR
# CHO-K1 Ca ag = counter-screen for M1 agonists: effect in parental CHO-K1 cells; AID 602248, 2012; hit rate 0.48% among 360,000; Fluo-8 calcium fluorescence; scaled to maximal ATP response, vehicle zero; activation, % at 3 µM; in the data active = activation above about 15%;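 note: untransfected CHO-K1 host cells lacking M1 receptor as counterscreen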
# CHRM4 PAM = human M4 muscarinic receptor positive allosteric modulators, primary screen, CHO-K1 cells, Fluo-8 calcium fluorescence. Muscarinic acetylcholine receptor M4 (Homo sapiens), P08173. CHO-K1 hM4/Gqi5, ACh EC20; 0% = ACh EC20, 100% = maximal ACh. activation, % at 3 µM. hit rate 0.4% among 360,000;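 active = activation above its plate's cutoff, the mean activation of sample wells plus 3 SD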
# M4 antag = human M4 muscarinic receptor antagonists, primary screen, CHO cells, Fluo-8 calcium fluorescence | Muscarinic acetylcholine receptor M4 (Homo sapiens), P08173 | inhibition, % at 3 µM | CHO-hM4 cells, ACh EC80 | hit rate 0.73% among 360,000 | AID 624125, 2012;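 active = inhibition above its plate's cutoff, the mean inhibition of sample wells plus 3 SD, cut at about 27% in these data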;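 note: 0% = acetylcholine EC80 with DMSO and 100% = DMSO without agonist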
# CHO-K1 Ca antag = counter-screen for M1 antagonists: effect in parental CHO-K1 cells. ATP-induced calcium, Fluo-8 fluorescence. inhibition, % at 3 µM. hit rate 0.6% among 360,000;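 active = inhibition above a per-plate cutoff, the plate's mean sample inhibition plus 3 SD, cut at about 24% in these data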;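 note: 0% = DMSO plus EC80 ATP and 100% = DMSO alone without ATP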
# M1 PAM parental = nonselective calcium activators in parental CHO-K1 cells, primary screen, counter-screen for M1 PAM project, cell-based, Fluo-8 calcium fluorescence, full deck, 1536-well; hit rate 0.02% among 360,000; activation, % at 3 µM; ATP EC20; 0% at ATP EC20, 100% at ATP max; AID 602247, 2012;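 active = activation above the run cutoff, the mean activation of all test compounds plus 3 SD, cut at about 40% in these data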;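 note: peak over basal fluorescence ratio in a 140 s read after ATP addition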
# Active calls of the source: *.
SMILES,M4 ag,CHO-K1 Ca ag,CHRM4 PAM,M4 antag,CHO-K1 Ca antag,M1 PAM parental
CN(C)c1ccc(-[n+]2c(-c3ccccc3)cc(-c3ccccc3)cc2-c2ccccc2)cc1,18,8,-21,56*,23,4
CCOC(=O)[C@]12Cc3cc(Cl)ccc3[C@H]1N(C1CCCCC1)C(=O)c1ccccc12,-2,4,1,30*,8,16
CC1C=CCCC12C(=O)NC(=O)NC2=O (stereo unspecified),1,1,10,-6,-8,2
C=CCn1c(O)c(C=NC2CCN(Cc3ccccc3)CC2)c(=O)[nH]c1=O,1,0,12*,-7,-5,1
CCOC(=O)C1SC2(C(F)(F)F)CC1(O)c1c(C)cc(C)nc1O2 (stereo unspecified),-2,0,45*,-16,-10,24
O=C(CCC(=O)N1C[C@H]2C[C@@H](C1)c1cccc(=O)n1C2)NCc1ccccc1,1,0,3,5,-3,8
Cc1ccc(-c2cc(-c3ccc(C)cc3)[n+](-c3ccc(C(=O)[O-])cc3)c(-c3ccc(C)cc3)c2)cc1,0,0,4,-1,-14,-3
O=[N+]([O-])c1cc(Cl)c(O)c(-[n+]2c(-c3ccccc3)cc(-c3ccccc3)cc2-c2ccccc2)c1,1,0,-2,1,-4,8
COC(=O)C1=C(c2ccccc2OCc2ccccc2)C[C@@H]2CC[C@H]1N2C(=O)NCCc1ccc(F)cc1,-1,1,4,2,-23,20
COc1ccc(-n2nnnc2C(c2cccc3ccccc23)N2CCC3(CC2)C(=O)NCN3c2ccccc2)cc1 (stereo unspecified),2,0,3,2,-3,-7
O=C(CCC(=O)N1C[C@H]2C[C@@H](C1)c1cccc(=O)n1C2)NCc1cccc(C(F)(F)F)c1,-1,0,-17,99*,3,-1
O=NN1CCCCC1,2,2,11,-11,-19,20
COC(=O)C1=C(c2ccc(F)cc2OCc2ccccc2)C[C@@H]2CC[C@H]1N2C(=O)NCc1ccccc1,8,-1,5,-3,2,3
Cc1ccc(-c2cc(-c3ccc(C)cc3)[n+](-c3ccccc3)c(-c3ccc(C)cc3)c2)cc1,30,17*,-21,65*,16,-3
COc1ccc(C(=O)C2CCCN(CC3CCCCC3)C2)cc1OC (stereo unspecified),1,0,-11,34*,0,0
CC12CCC(O)CC1CCC1C2CCC2(C)C(C(=O)CO)CCC12 (stereo unspecified),12,5,-5,-17,-6,1
COc1ccc(CNC(=O)C(NC(C)=O)C(C)C)cc1OC (stereo unspecified),2,1,6,2,-22,-1
CC1CCCN(C(=O)CCl)C1 (stereo unspecified),0,1,-1,5,-11,33
Cc1ccc(-c2cc(-c3ccccc3)cc(-c3ccccc3)[n+]2-c2ccccc2)cc1,21,13,-22,79*,30*,-17
O=c1[nH]c(O)c(C=Nc2ccc(Cl)c(C(F)(F)F)c2)c(=O)[nH]1,0,1,-16,34*,-7,6
CCN(CC)P(=O)(c1n(CC)cc[n+]1CC)N(CC)CC,2,-1,6,-7,32*,-16
N[C@@H](Cc1ccccc1)C(=O)N1C[C@H]2C[C@@H](C1)c1cccc(=O)n1C2,0,-1,-16,92*,16,-4
C#C[C@]1(O)CCC2C3CCC4=C/C(=N/OCC(=O)NC(C)C(=O)NC(CCSC)C(=O)O)CC[C@]4(C)C3CC[C@@]21C (stereo partly specified),1,0,-5,10,-12,2
CCOC(=O)c1cccc(-[n+]2c(-c3ccccc3)cc(-c3ccccc3)cc2-c2ccccc2)c1,3,0,-11,27*,-17,-2
O=C(c1n[nH]c(=O)c2ccccc12)N1CCC2(CC1)OCCO2,1,0,9,-11,-9,18
SMILES,M4 ag,CHO-K1 Ca ag,CHRM4 PAM,M4 antag,CHO-K1 Ca antag,M1 PAM parental
CN1C2CCC1CC(OC(=O)c1ccc(Cl)cc1)(C(=O)O)C2 (stereo unspecified),1,1,29*,16,-14,23
CC(Cc1ccc(O)cc1)NCC(O)c1ccc(O)c(O)c1 (stereo unspecified),-1,0,3,2,8,-7
COC(=O)C1=C(c2ccc(-c3ccccc3)c(F)c2)C[C@@H]2CC[C@H]1N2C(=O)NCc1ccco1,2,-1,-3,5,-9,-5
CC(C)CCC1(CCO)C(=O)NC(=S)NC1=O,1,1,10,11,7,-16
O=C1NC(=O)C(=Cc2ccc(OCC(=O)N3CCOCC3)cc2)C(=O)N1,0,0,10,-12,29*,-15
CCC(C(=O)N1C[C@H]2C[C@@H](C1)c1cccc(=O)n1C2)c1ccccc1 (stereo partly specified),1,1,-7,3,3,-9
CCCCCCn1c(O)c(C=NC2CCN(Cc3ccccc3)CC2)c(=O)[nH]c1=O,0,0,-7,3,3,11
CC1CCN(C(=O)C(C)Cl)CC1 (stereo unspecified),0,16*,1,0,9,11
CC1=C(O)C(=O)C=C2C1=CC=C1C2(C)CCC2(C)C3CC(C)(C(=O)O)CCC3(C)CCC12C (stereo unspecified),11,6,-11,91*,37*,6
COC(=O)C1=C(c2ccccc2)C[C@@H]2CC[C@H]1N2C(=O)NCc1ccc(F)cc1,-1,-1,-14,47*,-7,5
c1ccc(-c2cc(-c3ccccc3)[n+](-c3ccccc3)c(-c3ccccc3)c2)cc1,11,11,-41,73*,20,-11
COc1ccc(C(=O)C2CCCN(Cc3ccsc3)C2)cc1OC (stereo unspecified),0,0,-2,12,-3,17
CC(C)N1C(=O)NC(=O)C2(Cc3cc([N+](=O)[O-])ccc3N(C)C2c2ccccc2)C1=O (stereo unspecified),10,25*,-8,1,-4,20
CCOP(=O)(OCC)c1cc(CC)ccc1O,0,0,-13,-2,-1,-4
C[n+]1c(-c2ccccc2)cc(-c2ccc(Cl)cc2)cc1-c1ccccc1,2,-1,-2,1,16,-14

# Compound activity deposited in PubChem BioAssay by The Scripps Research Institute Molecular Screening Center.
